Data from PubChem BioAssay AID686979 (National Center for Advancing Translational Sciences (NCATS), 2013).
About 50,000 (12%) of roughly 420,000 compounds were called active. Roughly 26% stayed inconclusive and do not appear here. The sample holds actives, similar compounds and a random draw of the others, so the mix is not that of the screen. The call rests on the fitted dose curve; in most records, active means well fitted inhibition curve with a large enough effect; inconclusive means small, poorly fitted or top-dose-only effect; inactive means flat fitted curve, though single readings scatter.

assay: qHTS for Inhibitors of human tyrosyl-DNA phosphodiesterase 1 (TDP1): qHTS in cells in presence of CPT; details: chicken DT40 Tdp1-/-;hTDP1 cells + 20 nM CPT, ATP luminescence, 48 h; series mostly up to 46.2 µM; activity change, negative = growth inhibition: at the top concentration; further: nearly all actives have a fitted effect of over 55% in size
From the text: Human tyrosyl-DNA phosphodiesterase 1 (TDP1) is a novel repair gene, and we propose to use it as a new target for anticancer drug development. TDP1 is not an essential protein, but under treatment with topoisomerase I poison (camptothecin: CPT), TDP1 works as a critical factor for cell survival. To directly identify novel TDP1 inhibitors active in a cellular environment, we have knocked-out the Tdp1 gene in chicken DT40 cells (Tdp1-/-) and generated a complemented counterpart cells that contains a stable transfection of the human TDP1 gene (Tdp1-/-;hTDP1 cells). For the primary screen, Tdp1-/-;hTDP1 cells will be exposed to small molecules in the presence or absence of CPT, and their growth kinetics will be evaluated after 48 hours by measuring ATP activity. […] The hit compounds will then be evaluated in the presence or absence of CPT using Tdp1-/- cells. […] In tertiary assays, biochemical gel-based assays will be used to assess whether the hit compounds specifically target TDP1. To this end, we have screened this cell line against the MLSMR in two primary screens. In one screen we add CPT and in the other we screen in the absence of CPT; this AID represents the screen where CPT was present. NIH Chemical Genomics Center [NCGC] NIH Molecular Libraries Probe Centers Network [MLPCN] MLPCN Grant: MH095538 Assay Submitter (PI): Yves Pommier, NCI
DT40-hTDP1 cells with 20 nM Camptothecin (add 20 microL of 1 mM CPT stock in 1 L of cell culture medium) were dispensed at 400 cells/5microL/well in tissue culture treated 1536-well white wall/solid bottom assay plates (Greiner Bio-One North America, NC, U.S.A.) using a Multidrop Combi 8 channel dispenser (Thermo Fisher, Waltham, MA, USA). 23 nL compounds and controls were transferred using the pin tool (Kalypsys, San Diego, CA, USA) to the assay plates. The assay plates were then incubated at 37 masculineC for a minimum 48 hr. Three microL of Cell Titer Glo solution was added to the plates and incubated at RT in dark for 30 min. Luminescence was read using ViewLux (Perkin Elmer) with 1 sec exposure slow speed, high gain and 2x binning.
On the % scale 0 is the no-effect control and ±100 the full control effect; potency means the concentration at half of the fitted maximal effect.

SMILES	activity change, negative = growth inhibition	Potency
COc1ccccc1NS(=O)(=O)c1ccc(C)c(C(=O)NCC(c2ccco2)N(C)C)c1 (stereo unspecified)	12.3% (inactive)	
CCn1c(NC(=O)c2ccccc2)c(-c2cccs2)c(=O)c2ccccc21		20.6 µM (active)
CN(c1ccccc1)S(=O)(=O)c1ccc(Cl)c(C(=O)OCC(N)=O)c1	0.976% (inactive)	
COc1cc(C(=O)NN(CCC#N)C2=NS(=O)(=O)c3ccccc32)cc(OC)c1OC	19.6% (inactive)	
CCC1CCC/C1=N\NC(=O)c1ccc(Cl)cc1 (stereo unspecified)	10.2% (inactive)	
COc1ccccc1C1CCN(c2ccc([N+](=O)[O-])cn2)CC1	-0.392% (inactive)	
O=C(Nc1ccccc1)c1ccccc1Br	2.75% (inactive)	
CC(C)n1c(-c2cccs2)nc2ccccc21	-29.4% (inactive)	
CCOc1cc(CNCCN(C)C)c(Cl)cc1OCC(=O)NCCc1ccccc1	-11.9% (inactive)	
Cc1ccc(C(=O)OCC(=O)NC(=O)Cc2ccccc2)c(O)c1	5.48% (inactive)	
CCN1N=C(c2ccccc2)CCC1=O	0.136% (inactive)	
C=CCNC(=S)N/N=C/c1ccc(OCc2ccccc2)cc1	-6.93% (inactive)	
O=C1NC(c2ccc(-c3ccccc3[N+](=O)[O-])o2)C(C(=O)c2ccc(Cl)cc2)C(O)(C(F)(F)F)N1 (stereo unspecified)		18.4 µM (active)
NS(=O)(=O)c1ccc(CCNC(=O)CCCCCn2c(=O)[nH]c3ccccc3c2=O)cc1	-16.3% (inactive)	
Nc1nc(/C(=C/CC(=O)O)C(=O)N[C@@H]2C(=O)N3C(C(=O)O)=CCS[C@H]23)cs1	-22.6% (inactive)	
OCC(O)C1OCOC(C(O)CO)C1O (stereo unspecified)	0.303% (inactive)	
O=C(CCNC(=O)c1ccccc1Cl)NN=Cc1ccco1	3.9% (inactive)	
COc1ccc(Cl)cc1S(=O)(=O)N1CCN(CC(=O)C(C)(C)C)CC1	-24.2% (inactive)	
Cc1cc(=O)oc2cc(OC(C)C(=O)NCCc3ccc(S(N)(=O)=O)cc3)ccc12 (stereo unspecified)	-6.95% (inactive)	
O=C(NCC1CCCO1)c1cc2c([nH]c3ccccc32)c(-c2ccc(F)cc2)n1 (stereo unspecified)		2.06 µM (active)
COc1ccc(C(=O)Nc2ccc(S(=O)(=O)Nc3onc(C)c3C)cc2)cc1OC	-6.94% (inactive)	
CC1=C(c2ccc(F)cc2)S(=O)(=O)N=C1N1CCC(C(=O)NCCc2ccccc2C)CC1	-2.27% (inactive)	

SMILES	activity change, negative = growth inhibition	Potency
Cc1cccc(NC(=O)CSCC(=O)Nc2nnc(C3CC3)s2)c1	2.73% (inactive)	
CC(C)(C)NC(=O)CSc1nc(-c2ccc(F)cc2)cc(C(F)(F)F)n1		20.6 µM (active)
CCn1c(SCC(=O)NC2=NCCS2)nnc1C(C)NC(=O)c1ccccc1F (stereo unspecified)	6.99% (inactive)	
Cc1ccc(Cn2cc(CN3CC(N4CCN(C)CC4)CS3(=O)=O)nn2)cc1 (stereo unspecified)	-11.1% (inactive)	
COc1ccc(C(=O)CCc2ccccc2O)c(OC)c1	5.83% (inactive)	
COc1ccc(C(=O)NC(=S)N2CCNC(=O)C2CC(=O)OC(C)C)cc1 (stereo unspecified)	-7.41% (inactive)	
CCOC(=O)c1c(-c2ccc(-c3ccccc3)cc2)csc1NC(=O)CCC(=O)O	-2.59% (inactive)	
Cc1ccc(NC(=O)NCC(c2cccnc2)N2CCOCC2)cc1 (stereo unspecified)	-6.59% (inactive)	
COc1ccc(CCNc2nc3c(-c4cccc(F)c4)nnn3c3ccccc23)cc1OC	-2.75% (inactive)	
COc1cc(/C=N/NC(=O)CCc2n[nH]c(=O)[nH]c2=O)ccc1O	21.9% (inactive)	
OC(c1ccccc1)c1nc(/C=C/c2ccc(C(F)(F)F)cc2)cs1 (stereo unspecified)	-21.7% (inactive)	
CN(C)c1ccc(NC(=O)CN2C3CCCC2CC(NC(=O)c2ccccc2)C3)cc1 (stereo unspecified)	-2% (inactive)	
CCCN(CCC)S(=O)(=O)c1cc2c(cc1Br)CCN2C(=O)CC		8.2 µM (active)
O=C(CN1CCN(c2ccccc2)CC1)Nc1ccc(F)cc1	4.73% (inactive)	
COc1ccc(CCC(=O)NCCc2csc(-c3ccc(Cl)cc3)n2)cc1		23.1 µM (active)
CC(=O)NC(c1ccccc1)c1nc(-c2ccccc2C)cs1 (stereo unspecified)	-7.32% (inactive)	
O=C(NCc1ccco1)c1cccc(-c2ccc3nncn3c2)c1	-0.594% (inactive)	
Cc1noc(C)c1S(=O)(=O)N(CC(=O)Nc1ccc2c(c1)OCCO2)c1ccc(C(C)C)cc1		20.6 µM (active)
Cc1nc2ccccn2c(=O)c1NC(=O)c1c(F)cccc1F	-6.49% (inactive)	
Cc1ccc(NC(=O)[C@H](Cc2ccccc2)NC(=O)CC[C@H]2O[C@@H](n3ccc(=O)[nH]c3=O)[C@H](O)[C@@H]2O)cc1C	-6.82% (inactive)	
CNC(=O)c1ccc(CN(C)C(=O)c2cc(C3CC3)nc3c2cnn3C(C)C)cc1	-22.5% (inactive)	
COc1ccc(Cn2c(=O)oc3ccccc32)cc1	-4.79% (inactive)	

SMILES	activity change, negative = growth inhibition	Potency
CCn1cc(CNC(=O)c2cc([N+](=O)[O-])c(C)c([N+](=O)[O-])c2)cn1	-0.555% (inactive)	
CC(=O)Nc1ccc(C(=O)NNC(=O)CCCCC(=O)NNC(=O)c2ccc(NC(C)=O)cc2)cc1	-3.53% (inactive)	
CC(C)(C)[C@H]1C=C(C(=O)NCc2ccccc2)O[C@@H](OCc2ccc(CO)cc2)C1		18.4 µM (active)
CCCn1nc(NS(=O)(=O)c2ccc(F)cc2)c2cc3ccccc3nc21	-5.62% (inactive)	
NC(=O)Cn1cc(/C=N\NS(=O)(=O)c2ccccc2)c2ccccc21	-4.65% (inactive)	
NNC(=O)c1ccc(Cl)cc1Cl	2.28% (inactive)	
O=C(NCc1ccco1)c1ccc(NS(=O)(=O)c2cccc([N+](=O)[O-])c2)cc1	-13.8% (inactive)	
O=C1CS(=O)CN1c1ccc(Oc2ccccc2)cc1 (stereo unspecified)	-3.4% (inactive)	
CC1CCN(C(=O)COC(=O)CCC(=O)c2cccs2)CC1	-0.232% (inactive)	
CCCNC(=O)C(=O)Nc1cc2c3c(c1)CCC(=O)N3CCC2	-0.193% (inactive)	
CCN1CCN(C(=O)C2CCCN(S(=O)(=O)c3ccc(OC)c(OC)c3)C2)CC1 (stereo unspecified)	-12.4% (inactive)	
COc1ccccc1N1CCN(Cc2ccc(OC)c3ccccc23)CC1		16.4 µM (active)
O=C(CCN1C(=O)[C@H]2CC=CC[C@H]2C1=O)NCc1nc(-c2ccccc2)no1	-5.36% (inactive)	
Cn1c(=O)c2c(SCC(=O)NCC3CCCO3)nc(CC(C)(C)C)nc2n(C)c1=O (stereo unspecified)	-18.2% (inactive)	
CCCC(=O)Nc1ccc(C(=O)N/N=C/c2ccc[nH]2)cc1	-17.9% (inactive)	
Cc1cc(C)n2nc(C(=O)OCC(=O)N(CCC#N)c3ccc(F)cc3)nc2n1	-8.36% (inactive)	
CC(OC(=O)c1ccc(NC(=O)CC#N)cc1)C(=O)Nc1ccc(S(=O)(=O)N2CCCC2)cc1 (stereo unspecified)	-20% (inactive)	
CC(=O)Oc1ccc(-c2nc3c(C)cccc3c(=O)o2)cc1	-4.34% (inactive)	
Cc1noc(C)c1NC(=O)Nc1ccc2c(c1)C(=O)N([C@H](C)CO)C[C@H](C)[C@@H](CN(C)S(=O)(=O)c1cn(C)cn1)O2		inactive
CCc1ccc(-c2nc(SCC(=O)NC3CCCC3)n[nH]2)cc1		25.9 µM (active)
CCCC(=O)N1CCC(CCC(=O)NC2CC2)CC1	12.6% (inactive)	
O=C(/C=C/c1ccccc1[N+](=O)[O-])NCC1CCCO1 (stereo unspecified)	-3.02% (inactive)	

SMILES	activity change, negative = growth inhibition	Potency
COc1ccc(C(=O)N(C)Cc2ccc(OC)c(OC)c2OC)cc1S(=O)(=O)N1CCOCC1	-1.37% (inactive)	
Cc1ccc(-n2ncc3c2CCCC3NC(=O)c2cnccn2)cc1C (stereo unspecified)		20.6 µM (active)
CCOc1cccc(NC(=O)CC#N)c1	11% (inactive)	
CC(=O)NC12CC3CC(C1)CC(C(=O)N1CCN(C(=O)c4ccco4)CC1)(C3)C2	2.65% (inactive)	
Cc1onc(-c2ccccc2Cl)c1C(=O)OCc1nnc(-c2ccccc2)o1		18.4 µM (active)
CCc1noc(C)c1C(=O)N1CCCC(N2CCN(c3ccc(F)cc3)CC2)C1 (stereo unspecified)	-15.5% (inactive)	
NC(=O)NCCCC(=O)O	0.521% (inactive)	
O=C(O)c1ccc(NN=CC2=C(N3CCOCC3)/C(=C/c3ccccc3)CC2)cc1		1.46 µM (active)
Cc1nn(Cc2ccc(F)cc2)c(C)c1NC(=O)c1cccnc1Cl	5.99% (inactive)	
O=C(Nc1ncc([N+](=O)[O-])s1)C1COc2ccccc2O1 (stereo unspecified)		14.6 µM (active)
CCOc1ccc(NC(=O)CN(C)C(=O)Cn2c(=O)cnc3ccccc32)cc1OCC	0.823% (inactive)	
COc1ccc(CNc2c(CO)cnc3c2cnn3C)cc1		8.2 µM (active)
O=C(NCc1ccccc1)[C@@H]1CSC2c3ccccc3C(=O)N21 (stereo partly specified)	-16.3% (inactive)	
COc1cc2c(C(=O)O)c(C)n(C)c2c2ccccc12	-17.2% (inactive)	
CCCn1nc(NC(=O)C(C)C)c2cc3cc(OC)ccc3nc21		29.1 µM (active)
NC(=O)C1CCCN(CC(=O)N2CCN(c3ccccc3)CC2)C1 (stereo unspecified)	-9.01% (inactive)	
COc1ccc([C@@H]2[C@@H]3C(=O)N(C(C)(C)C)C(=O)[C@@H]3[C@]3(Cc4ccccc4)C(=O)N(c4cccc(Br)c4)C(=O)N23)cc1	3.95% (inactive)	
Cc1nc2nc(C)c(NS(=O)(=O)c3ccc(C(C)(C)C)cc3)c(=O)n2[nH]1	-11.1% (inactive)	
Cc1ccc(C(=O)N2CCCC(c3ccccc3)=N2)cc1	1.43% (inactive)	
CN(Cc1ccccn1)Cc1nc(-c2ccc(Cl)cc2)no1	-0.996% (inactive)	
COc1ccc(NC(=O)C2CCC(CNS(=O)(=O)c3csc(C(N)=O)c3)CC2)cc1OC (stereo unspecified)	-4.23% (inactive)	
CCCCc1nnc(NC(=O)CSc2nc(C)cc(=O)[nH]2)s1	-8% (inactive)	

SMILES	activity change, negative = growth inhibition	Potency
COc1ccc(OCCCC(=O)NCCc2ccccc2)cc1	-3.96% (inactive)	
COc1cccc(C(=O)Nc2c3c(nn2-c2cccc(C)c2C)CS(=O)(=O)C3)c1OC		35.5 µM (active)
Cc1ccc(N/C=C/C(=O)c2ccccc2)cc1C	0.497% (inactive)	
O=C(Nc1ccc(F)cc1)N1CCN(c2ccc(F)cc2)CC1	19.6% (inactive)	
COc1cc(-c2nc(S(=O)(=O)c3ccc(Cl)cc3)c(N(C)C)o2)cc(OC)c1OC		inactive
CN(Cc1ccccc1)C(=O)c1cn(C)c2ccc(S(=O)(=O)N(C)C3CCCCC3)cc2c1=O	-20% (inactive)	
CCOc1ccc(OCCSc2nc3ccccc3n2CC(=O)O)cc1	-13.1% (inactive)	
c1ccc(CSCCc2ccncc2)cc1	-26.6% (inactive)	
C/C(=N\NC(=O)c1ccccc1F)c1ccccn1		3.26 µM (active)
Cc1cccc(OCC(=O)Nc2ccccc2F)c1	-10.9% (inactive)	
CCN(CC)C(=O)CSc1nc2ccccc2n1CC(=O)N1CCN(c2ccccc2OC)CC1	-26.7% (inactive)	
Cc1cc([N+](=O)[O-])c(NC2CCCCC2)c([N+](=O)[O-])c1	1.16% (inactive)	
CCC(=C/c1sc2ccc3ccccc3c2[n+]1C)/C=C1\Sc2ccc3ccccc3c2N1C		0.231 µM (active)
O=C(N/N=C/c1ccc(Cl)c(Cl)c1)c1ccc2nc[nH]c2c1	-76.4% (inactive)	
N#Cc1ccccc1NC(=O)c1ccc2c(c1)OCO2	-4.16% (inactive)	
CN(Cc1ccco1)S(=O)(=O)c1nnc(NC(=O)c2ccccc2)s1	-19.4% (inactive)	
COc1ccccc1N(C)S(=O)(=O)c1ccc(C(=O)NC2CCCCCC2)cc1		23.1 µM (active)
COc1ccc(N2C(=O)C(Cc3ccccc3)NC2=S)cc1 (stereo unspecified)	31.4% (inactive)	
